Measurements taken from PubChem BioAssay (NCATS).
Records with an inconclusive call do not appear. The source made the active and inactive calls. The call rests on the fitted dose curve; in most records, active means well fitted curve in the direction sought with a large enough effect; inconclusive means small, poorly fitted or top-dose-only effect, or another doubt; inactive means no such curve, though single readings can be large; an effect the other way counts as inactive or inconclusive.

Key:
[1] = MultiTox-Fluor Cytotoxicity Assay - LYMP1-001 - Dead Cells (AID 946);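 further: cells exposed to compound for 16 h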
Method in brief: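 AC50 from Hill fit of concentration-response; data normalized to DMSO (basal) and 15 uM tetraoctylammonium bromide (100%). LYMP1-001 lymphoblastoid cells, 2500/well, 16 hr compound at 37 C; dead-cell protease fluorescence, Ex/Em 485/520.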

[2] = MultiTox-Fluor Cytotoxicity Assay - LYMP1-001 - Live Cells (AID 947)
[3] = Cell Viability - LYMP1-002 - Assay at 16 hr (AID 948)
Method in brief: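 Acute cytotoxicity is scored as a concentration-dependent fall in intracellular ATP in a human lymphoblastoid line (LYMP1-002) after 16 hr compound exposure at 37 C, measured by luciferase luminescence.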

[4] = MultiTox-Fluor Cytotoxicity Assay - LYMP1-002 - Live Cells (AID 955);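 further: cells exposed to compound for 16 hours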
Method in brief: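 Human lymphoblastoid LYMP1-002 cells, 2500/well, treated 16 h at 37 C in complete medium. Live-cell protease activity via GF-AFC fluorescence (Ex/Em 405/510) after 60 min reagent incubation; AC50 from Hill fits.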

[5] = MultiTox-Fluor Cytotoxicity Assay - LYMP1-002 - Dead Cells (AID 960);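 further: cells exposed to compound for 16 h at 37 °C; nearly all actives have a fitted effect of over 60% in size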
Method in brief: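 Human lymphoblastoid LYMP1-002 cells, 2500/well, treated 16 h at 37 C; dead-cell protease cleavage of bis-AAF-R110 read by fluorescence (485/520); normalized to DMSO and 15 uM tetraoctylammonium bromide; AC50 from Hill fit.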

[6] = MultiTox-Fluor Cytotoxicity Assay - LYMP1-003 - Dead Cells (AID 961);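 further: cells exposed to compound for 16 h at 37 °C; nearly all actives have a fitted effect of over 70% in size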
Method in brief: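 Human lymphoblastoid LYMP1-003 cells (2500/well) were treated with compounds for 16 hr at 37 C in complete medium. Dead-cell protease release was read by bis-AAF-R110 fluorescence (Ex/Em 485/520). AC50 came from Hill fits, normalized to DMSO and 15 uM tetraoctylammonium bromide.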

[7] = MultiTox-Fluor Cytotoxicity Assay - LYMP1-003 - Live Cells (AID 962);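 further: cells exposed to compound for 16 hours at 37 °C; cytotoxic hits lower the live-cell protease signal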
Method in brief: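 LYMP1-003 lymphoblastoid cells, 2500/well in complete medium, treated 16 h at 37 C; live-cell protease cleavage of GF-AFC read by fluorescence (Ex/Em 405/510) after 60 min reagent; AC50 from Hill fits of concentration-response.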

[8] = Cell Viability - LYMP1-003 - Assay at 24 hr (AID 963)
Method in brief: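 Human lymphoblastoid LYMP1-003 cells, 2500/well, treated 24 h at 37 C in complete medium. Viability read as intracellular ATP by CellTiter-Glo luminescence after 30 min at room temperature; AC50 from Hill-equation fits of qHTS concentration-response.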

[9] = Cell Viability - LYMP1-003 - Assay at 40 hr (AID 964); further: series mostly up to about 92 µM; nearly all actives have a fitted effect of over 60% in size
Method in brief: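 LYMP1-003 human lymphoblastoid cells, 2500/well, preincubated 5 h at 37 C, then treated with compound for 40 h at 37 C. Intracellular ATP read by CellTiter-Glo luminescence after 30 min at room temperature; AC50 from Hill-equation fits.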

[10] = Cell Viability - LYMP2-003 (AID 965);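 further: cells exposed to compounds for 24 h before reading; nearly all actives have a fitted effect of over 50% in size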
Method in brief: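 Acute cytotoxicity is scored as a concentration-dependent drop in intracellular ATP, measured by luciferase luminescence in human lymphoblastoid cells treated for 24 hours at 37 C. AC50 values derive from Hill-equation modelling.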

Measured: Potency

C=CCCCC
inactive: all assays above

O=C(Cl)c1cccc([N+](=O)[O-])c1
inactive: all assays above

C1CCOC1
inactive: all assays above

c1ccsc1
inactive: all assays above

NC(=O)NC(N)=O
inactive: all assays above

CCCCC/C=C/C=C/C=O
not listed: [5] | [10]
inactive: all other assays above

CCCCCCC(=O)O
inactive: all assays above

Nc1ccc(F)cc1F
not listed: [5]
inactive: all other assays above

C=Cc1ccccn1
inactive: all assays above

O=C(O)c1ccccc1[N+](=O)[O-]
not listed: [5]
inactive: all other assays above

CC(=O)c1ccccn1
inactive: all assays above

CCOC(=O)C(C)C(C)=O (configuration not stated)
inactive: all assays above

Nc1cccc2c(=O)[nH][nH]c(=O)c12
inactive: all assays above

Cc1cc(C)c(N)cc1C
inactive: all assays above

Clc1ccccn1
inactive: all assays above

FC(F)(F)c1ccccc1Cl
not listed: [5]
inactive: all other assays above

OC(CCl)CCl
inactive: all assays above

C[C@@H]1O[C@@H](O[C@@H]2[C@@H](O)[C@H](OCCc3ccc(O)c(O)c3)O[C@H](CO[C@@H]3O[C@H](CO)[C@@H](O)[C@H](O)[C@H]3O)[C@H]2OC(=O)/C=C/c2ccc(O)c(O)c2)[C@H](O)[C@H](O)[C@H]1O
inactive: all assays above

O=C(O)CNC(=O)c1ccc(CO)o1
inactive: all assays above

Cc1ccccc1C(N)=O
inactive: all assays above

CSc1ccc(C=O)cc1
inactive: all assays above

CCc1ccccc1O
not listed: [5]
inactive: all other assays above

CC(=O)Nc1ccccc1C
not listed: [5]
inactive: all other assays above

COc1ccc(N)c(OC)c1
not listed: [5]
inactive: all other assays above

C=Cc1ccccc1C=C
not listed: [5]
inactive: all other assays above

CCNc1ccccc1
not listed: [5]
inactive: all other assays above

COC(=O)CCC(=O)OC
not listed: [5]
inactive: all other assays above

O=C(Cl)c1ccccc1[N+](=O)[O-]
not listed: [5]
inactive: all other assays above

CO[Si](CCCNCCC[Si](OC)(OC)OC)(OC)OC
not listed: [5]
inactive: all other assays above

O=C(Cl)c1c(Cl)cccc1Cl
not listed: [5]
inactive: all other assays above

C=CCOC(=O)COCCC(C)C
not listed: [5]
inactive: all other assays above

CCCCCCC=O
not listed: [5]
inactive: all other assays above

CCCOCC(C)OCC(C)O (configuration not stated)
not listed: [5]
inactive: all other assays above

COC(=O)c1ccccc1
not listed: [5]
inactive: all other assays above

Cc1ccc(Br)cc1
not listed: [5]
inactive: all other assays above

CC(=O)OCc1ccco1
not listed: [5]
inactive: all other assays above

O=[N+]([O-])c1ccc(NCCO)c(OCCO)c1
not listed: [5]
inactive: all other assays above

CC(C)N=C=NC(C)C
not listed: [5]
inactive: all other assays above

OC1CCCC1
not listed: [5]
inactive: all other assays above

O=C1OC(=O)c2c(Cl)c(Cl)c(Cl)c(Cl)c21
not listed: [5]
inactive: all other assays above

Nc1cccc(C(F)(F)F)c1
not listed: [5]
inactive: all other assays above

[O-]/[N+](=N\O)c1ccccc1
not listed: [5]
inactive: all other assays above

Nc1cccc(N)c1
not listed: [5]
inactive: all other assays above

CC(C)CCOC(=O)/C=C/c1ccccc1
not listed: [5]
inactive: all other assays above

Nc1cccc([N+](=O)[O-])c1
not listed: [5]
inactive: all other assays above

O=C1OC(=O)c2cc([N+](=O)[O-])ccc21
not listed: [5]
inactive: all other assays above

CCCCCCCCC/C=C/CC1CC(=O)OC1=O (configuration not stated)
not listed: [5]
inactive: all other assays above

NCCCCCCN
not listed: [5]
inactive: all other assays above

c1ccc2c(c1)ccc1ncccc12
not listed: [5]
inactive: all other assays above

Cc1cc(C2(c3cc(C)c(O)cc3C)OS(=O)(=O)c3ccccc32)c(C)cc1O
not listed: [5]
inactive: all other assays above

Cc1ccc2oc(=O)ccc2c1
not listed: [5]
inactive: all other assays above

CCCCOCCOCCOCCCC
not listed: [5]
inactive: all other assays above

Cc1ccccc1Br
not listed: [5]
inactive: all other assays above

C1CCCC1
not listed: [5]
inactive: all other assays above

C[C@@H]1CC2(OC3C[C@@]4(C)C5=CC[C@H]6C(C)(C)C(O[C@@H]7OC[C@@H](O)[C@H](O)[C@H]7O)CC[C@@]67C[C@@]57CC[C@]4(C)C31)OC(O)C1(C)OC21 (some centres not stated)
not listed: [5]
inactive: all other assays above

Cc1cccc(Br)c1
not listed: [5]
inactive: all other assays above

COC(=O)CS
not listed: [5]
inactive: all other assays above

CCCCC(CC)COCC1CO1 (configuration not stated)
not listed: [5]
inactive: all other assays above

O=C(O)CN(CC(=O)O)CC(=O)O
not listed: [5]
inactive: all other assays above
